Laboratory results from PubChem BioAssay AID2163 (National Center for Advancing Translational Sciences (NCATS), 2009).
The other results are listed elsewhere or left out. Calls of active or inactive are those of the source.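 Rule for the calls: active = compounds that slowed 12-hLO product formation enough to yield a measured IC50 potency; inactive = the rest.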

target: Polyunsaturated fatty acid lipoxygenase ALOX12 (Homo sapiens) (UniProt P18054); experiment: Cuvette-Based Assay for Inhibitors of 12-hLO (12-human lipoxygenase): 8HQ Series - Round 1; conditions: purified 12-hLO, cuvette UV 234 nm product formation
Description: Assay Provider: Holman, T.R., University of California, Santa Cruz Screening Center PI: Austin, Christopher P. Screening Center: NIH Chemical Genomics Center The enzyme activity of 12-hLO was determined by a direct measurement of product formation by monitoring the absorbance at 234 nm in a 2 mL cuvette. IC50 values of inhibitors were obtained by measuring the enzymatic rate at a variety of concentrations (Carroll et al, Segraves et al).
For control experiments, 2 mL of substrate buffer (10 uM arachidonic acid / 25 mM HEPES / 0.01% (v/v) Triton X-100, pH 8.0) was aliquoted in a cuvette with a magnetic stir bar. After equilibrium was ensured, an aliquot of inhibitor solvent was added (DMSO), and equilibrium was once again assured. The reaction was started by adding enzyme to the cuvette and the reaction was followed until completed. The inhibition experiments were performed as above, except the actual inhibitory compound was added instead of vehicle. To achieve an IC50, typically 5 concentrations of the inhibitor were studied. If the inhibitor concentration was constant, then five different reaction volumes were used. […] 3; No change in absorbance ensured. […] 5; No change in absorbance ensured. […]

Chain of Polyunsaturated fatty acid lipoxygenase ALOX12 (Homo sapiens) (P18054 whole entry, looked up): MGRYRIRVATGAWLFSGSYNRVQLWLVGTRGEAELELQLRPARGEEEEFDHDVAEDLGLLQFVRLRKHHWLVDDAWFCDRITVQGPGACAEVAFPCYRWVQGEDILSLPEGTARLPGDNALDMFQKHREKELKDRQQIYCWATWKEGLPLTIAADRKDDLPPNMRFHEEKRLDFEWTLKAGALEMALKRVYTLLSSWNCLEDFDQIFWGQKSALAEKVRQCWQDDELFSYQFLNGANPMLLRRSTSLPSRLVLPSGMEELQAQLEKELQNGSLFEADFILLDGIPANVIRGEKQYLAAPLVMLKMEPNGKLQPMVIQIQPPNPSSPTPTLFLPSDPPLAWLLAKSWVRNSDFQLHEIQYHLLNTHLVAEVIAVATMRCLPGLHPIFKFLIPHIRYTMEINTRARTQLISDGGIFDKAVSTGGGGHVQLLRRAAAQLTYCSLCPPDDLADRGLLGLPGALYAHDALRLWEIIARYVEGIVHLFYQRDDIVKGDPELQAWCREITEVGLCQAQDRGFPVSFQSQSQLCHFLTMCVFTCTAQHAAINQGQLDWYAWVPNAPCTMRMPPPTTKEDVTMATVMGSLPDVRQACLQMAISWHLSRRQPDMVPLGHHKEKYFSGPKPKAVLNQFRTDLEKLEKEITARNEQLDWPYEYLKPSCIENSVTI

| Compound | Potency |
| --- | --- |
| CC(=O)NC(c1cccs1)c1cc(Cl)c2cccnc2c1O (stereo unspecified) | 1000 nM (active) |
